PubChem BioAssay (Tox21)
Records with an inconclusive call do not appear. The source made the active and inactive calls. Unless noted, calls follow the shape of the dose curve; as a rule, active = well fitted curve in the direction sought with a large enough effect in the repeat runs; inconclusive = weak or mixed curves; inactive = no such curve, though single readings can be large; an effect the other way counts as inactive or inconclusive.

Tests used:
[1] = target: Acetylcholinesterase (Homo sapiens) (UniProt P22303); assay: Acetylcholinesterase (AChE) small molecule antagonists: colormetric cell-based qHTS assay (AID 1347395; calls by dose curve; also: nearly all actives have a fitted effect of over 30% in size; also: potency is read from the fitted curve at half-maximal effect)
Chain of Acetylcholinesterase (Homo sapiens) (P22303 whole entry, looked up): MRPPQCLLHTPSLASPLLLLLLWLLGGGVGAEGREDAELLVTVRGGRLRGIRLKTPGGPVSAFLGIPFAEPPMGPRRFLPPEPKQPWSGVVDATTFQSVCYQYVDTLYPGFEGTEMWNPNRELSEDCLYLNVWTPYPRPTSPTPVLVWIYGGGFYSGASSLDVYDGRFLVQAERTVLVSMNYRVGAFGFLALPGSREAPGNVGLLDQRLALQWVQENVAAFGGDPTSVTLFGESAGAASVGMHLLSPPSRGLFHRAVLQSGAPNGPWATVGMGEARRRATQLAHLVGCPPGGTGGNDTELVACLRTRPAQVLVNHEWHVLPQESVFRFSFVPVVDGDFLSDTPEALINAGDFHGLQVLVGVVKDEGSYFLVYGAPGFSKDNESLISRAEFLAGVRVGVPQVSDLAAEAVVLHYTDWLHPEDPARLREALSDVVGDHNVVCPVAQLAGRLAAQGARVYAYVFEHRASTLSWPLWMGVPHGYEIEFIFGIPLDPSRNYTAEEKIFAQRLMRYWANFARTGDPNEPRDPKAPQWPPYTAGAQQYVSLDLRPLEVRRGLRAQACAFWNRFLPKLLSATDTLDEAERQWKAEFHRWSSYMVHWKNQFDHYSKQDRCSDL
Summary of the method: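 Neuroblastoma line SH-SY5Y supplied the enzyme; cells were preincubated with compound for 30 min at 37 C and 5% CO2. Acetylthiocholine with DTNB was then added for 90 min at 37 C, and thiocholine was measured by colour.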

[2] = target: Acetylcholinesterase (Homo sapiens) (UniProt P22303); assay: Acetylcholinesterase (AChE) small molecule antagonists: enzyme-based qHTS assay (AID 1347397; calls by dose curve; also: nearly all actives have a fitted effect of over 55% in size; also: potency is read from the fitted curve at half-maximal effect); conditions: Potency: AChE enzyme activity inhibition
Summary of the method: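 Enzyme inhibition was scored from DTNB-detected thiocholine formed by recombinant human AChE acting on acetylthiocholine. The 30 min compound preincubation and 10 min substrate reaction were both run at room temperature, with DMSO as vehicle control.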

[3] = target: Acetylcholinesterase (Homo sapiens) (UniProt P22303); assay: Acetylcholinesterase (AChE) small molecule antagonists: fluorescence cell-based qHTS assay (AID 1347398; calls by dose curve; also: nearly all actives have a fitted effect of over 50% in size; also: potency is read from the fitted curve at half-maximal effect); conditions: Potency: AChE activity
Summary of the method: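 Endogenous acetylcholinesterase of SH-SY5Y neuroblastoma cells is measured in situ. After overnight attachment and 30 min compound exposure, cells receive acetylthiocholine and Thiolite Green; fluorescence is read after 40 min at room temperature.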

[4] = target: Acetylcholinesterase (Homo sapiens) (UniProt P22303); assay: Acetylcholinesterase (AChE) small molecule antagonists: enzyme-based qHTS assay with human liver microsomes (AID 1347399; calls by dose curve; also: nearly all actives have a fitted effect of over 60% in size; also: potency is read from the fitted curve at half-maximal effect); conditions: Potency: qHTS inhibition
Summary of the method: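 Recombinant human AChE (50 mU/mL in the enzyme mix) and human liver microsomes (0.25 mg/mL final) were preincubated with compound and NADPH (0.25 mg/mL final) for 30 min at 37 C. Acetylthiocholine/DTNB was then added; thiocholine was read colorimetrically after 10 min at room temperature.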

[5] = target: Cytochrome P450 2D6 (Homo sapiens) (UniProt P10635); assay: Cytochrome P450 Family 2 Subfamily D Member 6 (CYP2D6) small molecule antagonists: luciferase reporter qHTS assay (AID 1671196); also: nearly all actives have a fitted effect of over 50% in size; also: potency is read from the fitted curve at half-maximal effect
Chain of Cytochrome P450 2D6 (Homo sapiens) (P10635 whole entry, looked up): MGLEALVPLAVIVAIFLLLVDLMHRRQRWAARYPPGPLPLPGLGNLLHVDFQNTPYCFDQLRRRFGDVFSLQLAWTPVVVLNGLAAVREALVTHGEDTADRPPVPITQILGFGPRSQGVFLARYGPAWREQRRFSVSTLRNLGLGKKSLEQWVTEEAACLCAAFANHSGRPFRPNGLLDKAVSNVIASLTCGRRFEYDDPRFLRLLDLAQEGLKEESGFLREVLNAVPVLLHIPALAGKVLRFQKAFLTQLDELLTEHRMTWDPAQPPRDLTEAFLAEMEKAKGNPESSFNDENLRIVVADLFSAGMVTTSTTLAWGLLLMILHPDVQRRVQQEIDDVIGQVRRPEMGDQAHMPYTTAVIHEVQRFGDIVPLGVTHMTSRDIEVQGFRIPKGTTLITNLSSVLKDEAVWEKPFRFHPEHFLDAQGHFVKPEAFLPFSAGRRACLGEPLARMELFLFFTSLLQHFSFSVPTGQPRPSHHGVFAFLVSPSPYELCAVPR
Summary of the method: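 Cell-free P450-Glo system: CYP2D6 with proluciferin substrate was pre-incubated with compound for 10 min, then reacted with NADPH regeneration for 1 h at room temperature. Luciferin product was detected after 20 min, and data were reported as relative luminescence units.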

[6] = target: Cytochrome P450 2C19 (Homo sapiens) (UniProt P33261); assay: Cytochrome P450 Family 2 Subfamily C Member 19 (CYP2C19) small molecule antagonists: luciferase reporter qHTS assay (AID 1671197); also: nearly all actives have a fitted effect of over 65% in size; also: potency is read from the fitted curve at half-maximal effect
Chain of Cytochrome P450 2C19 (Homo sapiens) (P33261 whole entry, looked up): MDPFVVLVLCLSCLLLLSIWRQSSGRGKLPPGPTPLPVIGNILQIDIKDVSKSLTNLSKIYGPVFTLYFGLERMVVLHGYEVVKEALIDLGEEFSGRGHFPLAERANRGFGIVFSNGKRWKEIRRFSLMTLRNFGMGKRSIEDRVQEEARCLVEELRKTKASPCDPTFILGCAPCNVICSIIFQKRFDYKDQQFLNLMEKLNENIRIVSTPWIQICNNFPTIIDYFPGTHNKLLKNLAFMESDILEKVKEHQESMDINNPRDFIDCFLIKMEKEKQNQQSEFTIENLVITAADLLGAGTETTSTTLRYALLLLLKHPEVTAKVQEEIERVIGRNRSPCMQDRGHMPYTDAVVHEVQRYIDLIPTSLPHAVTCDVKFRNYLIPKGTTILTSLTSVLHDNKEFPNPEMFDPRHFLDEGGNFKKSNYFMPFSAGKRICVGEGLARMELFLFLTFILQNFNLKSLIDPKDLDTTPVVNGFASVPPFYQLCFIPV
Summary of the method: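 Luminescent readout of CYP2C19 activity: luciferin product detected 20 min after adding detection reagent. Before that, compound and enzyme-substrate mix preincubated 10 min at room temperature; NADPH-regenerating system started a 1 h, 37C reaction. Ketoconazole as positive control.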

[7] = target: Cytochrome P450 2C9 (Homo sapiens) (UniProt P11712); assay: Cytochrome P450 Family 2 Subfamily C Member 9 (CYP2C9) small molecule antagonists: luciferase reporter qHTS assay (AID 1671198); also: nearly all actives have a fitted effect of over 50% in size; also: potency is read from the fitted curve at half-maximal effect
Chain of Cytochrome P450 2C9 (Homo sapiens) (P11712 whole entry, looked up): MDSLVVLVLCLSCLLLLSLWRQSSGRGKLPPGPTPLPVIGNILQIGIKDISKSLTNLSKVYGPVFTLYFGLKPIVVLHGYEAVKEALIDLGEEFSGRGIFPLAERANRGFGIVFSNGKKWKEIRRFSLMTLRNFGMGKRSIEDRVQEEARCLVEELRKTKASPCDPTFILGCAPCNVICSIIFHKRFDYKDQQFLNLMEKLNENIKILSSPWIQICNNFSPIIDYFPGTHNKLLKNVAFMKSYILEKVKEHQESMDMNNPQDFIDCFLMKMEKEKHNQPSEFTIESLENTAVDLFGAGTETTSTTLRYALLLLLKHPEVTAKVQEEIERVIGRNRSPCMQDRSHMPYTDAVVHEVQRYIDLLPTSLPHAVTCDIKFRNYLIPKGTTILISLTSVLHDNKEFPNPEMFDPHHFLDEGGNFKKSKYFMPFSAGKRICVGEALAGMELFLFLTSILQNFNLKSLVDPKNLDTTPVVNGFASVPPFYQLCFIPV
Summary of the method: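 P450-Glo proluciferin substrate with CYP2C9 enzyme; 10 min RT preincubation, then NADPH regeneration 1 h at 37C; luciferin detection reagent 20 min RT, luminescence in relative luminescence units.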

[8] = target: Cytochrome P450 1A2 (Homo sapiens) (UniProt P05177); assay: Cytochrome P450 Family 1 Subfamily A Member 2 (CYP1A2) small molecule antagonists: luciferase reporter qHTS assay (AID 1671199); also: nearly all actives have a fitted effect of over 50% in size; also: potency is read from the fitted curve at half-maximal effect
Chain of Cytochrome P450 1A2 (Homo sapiens) (P05177 whole entry, looked up): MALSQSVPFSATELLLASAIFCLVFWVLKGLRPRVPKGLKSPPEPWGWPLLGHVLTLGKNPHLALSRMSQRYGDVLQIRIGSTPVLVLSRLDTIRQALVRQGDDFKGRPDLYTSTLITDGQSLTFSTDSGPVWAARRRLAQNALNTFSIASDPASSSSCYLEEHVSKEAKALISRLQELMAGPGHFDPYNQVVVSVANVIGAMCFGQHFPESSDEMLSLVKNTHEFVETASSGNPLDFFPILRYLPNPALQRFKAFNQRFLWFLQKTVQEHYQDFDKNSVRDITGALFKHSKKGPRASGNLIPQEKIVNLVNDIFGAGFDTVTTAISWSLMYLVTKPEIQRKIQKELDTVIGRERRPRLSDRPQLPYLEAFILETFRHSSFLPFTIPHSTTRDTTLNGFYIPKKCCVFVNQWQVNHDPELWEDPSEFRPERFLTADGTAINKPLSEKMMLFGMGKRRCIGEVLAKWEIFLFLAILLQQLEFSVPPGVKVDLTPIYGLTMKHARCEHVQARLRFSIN
Summary of the method: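 P450-Glo CYP1A2 enzyme–proluciferin substrate mix with compound 10 min at room temperature, then NADPH regeneration 1 h at room temperature. Luciferin detection reagent added, luminescence read after 20 min; furafylline positive control.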

[9] = target: Voltage-gated inwardly rectifying potassium channel KCNH2 (Homo sapiens) (UniProt Q12809); assay: Human Ether-a-go-go-Related Gene (hERG) channel small molecule antagonists: fluorescence cell-based qHTS assay (AID 1671200)
Chain of Voltage-gated inwardly rectifying potassium channel KCNH2 (Homo sapiens) (Q12809 whole entry, looked up): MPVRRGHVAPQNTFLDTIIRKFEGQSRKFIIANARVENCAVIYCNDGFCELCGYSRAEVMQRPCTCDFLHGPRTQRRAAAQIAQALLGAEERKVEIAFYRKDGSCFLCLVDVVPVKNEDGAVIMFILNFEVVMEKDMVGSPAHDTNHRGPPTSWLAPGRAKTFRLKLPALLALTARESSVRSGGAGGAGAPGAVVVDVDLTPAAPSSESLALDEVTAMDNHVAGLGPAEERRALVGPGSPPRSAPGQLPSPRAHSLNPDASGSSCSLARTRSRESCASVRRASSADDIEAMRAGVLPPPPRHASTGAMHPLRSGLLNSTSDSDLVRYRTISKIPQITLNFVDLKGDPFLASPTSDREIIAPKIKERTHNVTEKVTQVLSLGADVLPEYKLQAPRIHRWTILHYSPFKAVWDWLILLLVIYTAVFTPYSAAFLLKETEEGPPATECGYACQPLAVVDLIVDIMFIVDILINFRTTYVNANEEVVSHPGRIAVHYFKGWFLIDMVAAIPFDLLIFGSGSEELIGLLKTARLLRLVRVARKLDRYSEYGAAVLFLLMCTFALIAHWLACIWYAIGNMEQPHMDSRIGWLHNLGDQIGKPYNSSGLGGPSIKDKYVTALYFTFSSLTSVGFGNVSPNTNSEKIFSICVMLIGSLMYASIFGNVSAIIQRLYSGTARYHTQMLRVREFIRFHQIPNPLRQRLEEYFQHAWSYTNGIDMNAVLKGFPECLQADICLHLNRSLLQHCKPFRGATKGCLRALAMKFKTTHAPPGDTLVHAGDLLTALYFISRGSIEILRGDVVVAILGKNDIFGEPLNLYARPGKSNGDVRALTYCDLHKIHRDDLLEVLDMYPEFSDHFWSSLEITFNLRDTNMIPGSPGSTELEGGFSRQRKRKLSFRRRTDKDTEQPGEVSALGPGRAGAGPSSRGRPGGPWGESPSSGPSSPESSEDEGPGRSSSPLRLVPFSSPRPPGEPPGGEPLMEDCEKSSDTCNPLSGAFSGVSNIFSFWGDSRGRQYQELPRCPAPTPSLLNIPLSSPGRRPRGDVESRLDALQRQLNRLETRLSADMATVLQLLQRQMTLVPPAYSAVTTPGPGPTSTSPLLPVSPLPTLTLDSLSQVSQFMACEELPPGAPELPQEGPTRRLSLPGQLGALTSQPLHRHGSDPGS
Summary of the method: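 Measured: Tl+ flux via fluorescence (480/540 nm) in hERG-expressing U2OS cells after 1 h dye loading at room temperature.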

[10] = target: Cytochrome P450 3A4 (Homo sapiens) (UniProt P08684); assay: Cytochrome P450 Family 3 Subfamily A Member 4 (CYP3A4) small molecule antagonists: luciferase reporter qHTS assay (AID 1671201); also: nearly all actives have a fitted effect of over 50% in size; also: potency is read from the fitted curve at half-maximal effect
Chain of Cytochrome P450 3A4 (Homo sapiens) (P08684 whole entry, looked up): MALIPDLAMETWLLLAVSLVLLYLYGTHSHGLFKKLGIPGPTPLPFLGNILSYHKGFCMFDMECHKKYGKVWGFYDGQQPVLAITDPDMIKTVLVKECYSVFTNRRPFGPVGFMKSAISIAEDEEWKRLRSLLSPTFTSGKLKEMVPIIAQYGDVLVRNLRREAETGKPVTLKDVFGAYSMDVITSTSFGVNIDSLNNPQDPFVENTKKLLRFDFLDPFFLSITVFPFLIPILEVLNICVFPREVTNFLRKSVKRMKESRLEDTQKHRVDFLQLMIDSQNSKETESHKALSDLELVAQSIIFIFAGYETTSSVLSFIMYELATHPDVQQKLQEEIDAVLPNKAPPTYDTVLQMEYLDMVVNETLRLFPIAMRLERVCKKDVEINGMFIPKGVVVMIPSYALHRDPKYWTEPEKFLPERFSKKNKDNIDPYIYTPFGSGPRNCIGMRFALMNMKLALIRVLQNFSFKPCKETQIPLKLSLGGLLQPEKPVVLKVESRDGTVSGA
Summary of the method: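 Setup: enzyme-substrate mix, compound pin transfer, 10 min RT. Reaction: NADPH regeneration solution, 1 h RT. Readout: detection reagent stops turnover, luminescence measured after 20 min, expressed in relative luminescence units.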

Measured: Potency

COc1cc(Cl)c(OC)cc1Cl
active: [6] 79.6 µM | [7] 71 µM | [8] 12.6 µM
inactive: [1] | [2] | [3] | [4] | [5] | [9]

O=C(Nc1ccccc1)Nc1ccnc(Cl)c1
active: [5] 39.9 µM | [6] 35.6 µM | [7] 10 µM | [8] 20 µM
inactive: [1] | [2] | [3] | [4] | [9]

ClC=C(Cl)Cl
inactive: [1] | [2] | [3] | [4] | [5] | [6] | [7] | [8] | [9]

CCOc1ccc(C(C)(C)COCc2cccc(Oc3ccccc3)c2)cc1
active: [5] 35.6 µM | [6] 17.8 µM | [7] 6.33 µM
inactive: [1] | [2] | [3] | [4]

CC(C)N(CCC(C(N)=O)(c1ccccc1)c1ccccn1)C(C)C (configuration not stated)
inactive: [1] | [2] | [3] | [4]

NC(=O)CI
active: [5] 63.8 µM | [6] 80.4 µM | [7] 63.8 µM | [8] 35.9 µM
inactive: [1] | [2] | [3] | [4] | [9]

COc1nn(C(=O)NS(=O)(=O)c2ccccc2OC(F)(F)F)c(=O)n1C
inactive: [1] | [2] | [3] | [4] | [5] | [6] | [8] | [9] | [10]
active: [7] 32.5 µM

CC1(C)CCC(Cc2ccc(Cl)cc2)C1(O)Cn1cncn1 (configuration not stated)
inactive: [1] | [2] | [3] | [4]
active: [5] 35.6 µM | [6] 0.126 µM | [7] 0.178 µM | [8] 39.9 µM

C[N+](C)(C)CCCl
inactive: [1] | [2] | [3] | [4] | [5] | [6] | [7] | [8] | [9]

CO/C=C(/C(=O)OC)c1ccccc1COc1cccc(C(F)(F)F)n1
inactive: [1] | [2] | [3] | [4] | [9] | [10]
active: [5] 39.9 µM | [6] 0.709 µM | [7] 39.9 µM | [8] 35.5 µM

CC1CC(CC2CCC(N)C(C)C2)CCC1N (configuration not stated)
inactive: [1] | [2] | [3] | [4] | [6] | [7] | [9]
active: [5] 12.8 µM | [8] 32.2 µM | [10] 2.87 µM

CCc1ccc(C(=O)NN(C(=O)c2cc(C)cc(C)c2)C(C)(C)C)cc1
inactive: [1] | [2] | [3] | [4] | [5] | [8]
active: [6] 5.03 µM | [7] 11.2 µM

CCOP(=S)(OCC)SCn1nnc2ccccc2c1=O
inactive: [9]
active: [1] 12.6 µM | [2] 35.6 µM | [3] 5.64 µM | [4] 0.252 µM | [5] 35.6 µM | [6] 0.356 µM | [7] 0.633 µM | [8] 35.6 µM

CCCCC(O)(Cn1cncn1)c1ccc(Cl)cc1Cl (configuration not stated)
inactive: [1] | [2] | [3] | [4]
active: [5] 31.7 µM | [6] 0.252 µM | [7] 0.71 µM | [8] 35.6 µM

CNC(C)Cc1ccccc1OC (configuration not stated)
active: [5] 13.8 µM
inactive: [1] | [2] | [3] | [4] | [6] | [7] | [8]

CC(=O)CCC(C)=O
inactive: [1] | [2] | [3] | [4] | [5] | [6] | [7] | [8] | [9] | [10]

[CH3][Sn]([CH3])([Cl])[Cl]
inactive: [1] | [2] | [3] | [4] | [5] | [6] | [7] | [8] | [9]

COc1nn(CSP(=S)(OC)OC)c(=O)s1
inactive: [2] | [3] | [4] | [9]
active: [1] 69.6 µM | [5] 31.7 µM | [6] 0.633 µM | [7] 5.48 µM | [8] 7.96 µM

Clc1cccc2ccccc12
inactive: [1] | [2] | [3] | [4] | [5] | [6] | [7]

ClCc1cccc(Cl)c1
active: [5] 27.5 µM
inactive: [1] | [2] | [3] | [4] | [6] | [7] | [8] | [9] | [10]

CCOc1nc(F)cc2nc(S(=O)(=O)Nc3c(Cl)cccc3Cl)nn12
inactive: [1] | [2] | [3] | [4] | [5] | [6] | [8] | [9]
active: [7] 71 µM

O=Cc1ccc(Cl)cc1Cl
inactive: [1] | [2] | [3] | [4] | [5] | [6] | [7] | [8] | [9]

[O-][Cl+]O
inactive: [1] | [2] | [3] | [4] | [5] | [6] | [7] | [8] | [9] | [10]

CN1C(=O)C(O)N=C(c2ccccc2)c2cc(Cl)ccc21 (configuration not stated)
inactive: [1] | [2] | [3]

COC(N)=O
inactive: [1] | [2] | [3] | [4] | [5] | [6] | [7] | [9]
active: [8] 35.6 µM
